Assay [1] in a line: StAR promoter reporter inhibitors, counter-screen for LRH-1 inverse agonist project, cell-based, luminescence, high throughput (AID 651611; in the data active = inhibition above about 28%). The note with it: StAR promoter luciferase reporter counterscreen, at 3.6 µM, active compounds read high.
For assay [2], the target named is Nuclear receptor subfamily 5 group A member 2 (Homo sapiens) (UniProt O00482). The assay is described as follows: NR5A2 activity suppression in reporter cells – cell-based, luminescence, confirmation (AID 651613; in the data active = inhibition above about 42%;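 also: HEK293T cells co-transfected with LRH-1 and StAR promoter luciferase reporter; 0% = vehicle wells and 100% = parental cells lacking receptor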). The note with it: cell-based LRH-1 luciferase reporter, inverse agonism; at 3.6 µM; active compounds read high. (A reporter such as luciferase makes a cellular process visible.)
Sequence of Nuclear receptor subfamily 5 group A member 2 (Homo sapiens) (O00482 whole entry, looked up): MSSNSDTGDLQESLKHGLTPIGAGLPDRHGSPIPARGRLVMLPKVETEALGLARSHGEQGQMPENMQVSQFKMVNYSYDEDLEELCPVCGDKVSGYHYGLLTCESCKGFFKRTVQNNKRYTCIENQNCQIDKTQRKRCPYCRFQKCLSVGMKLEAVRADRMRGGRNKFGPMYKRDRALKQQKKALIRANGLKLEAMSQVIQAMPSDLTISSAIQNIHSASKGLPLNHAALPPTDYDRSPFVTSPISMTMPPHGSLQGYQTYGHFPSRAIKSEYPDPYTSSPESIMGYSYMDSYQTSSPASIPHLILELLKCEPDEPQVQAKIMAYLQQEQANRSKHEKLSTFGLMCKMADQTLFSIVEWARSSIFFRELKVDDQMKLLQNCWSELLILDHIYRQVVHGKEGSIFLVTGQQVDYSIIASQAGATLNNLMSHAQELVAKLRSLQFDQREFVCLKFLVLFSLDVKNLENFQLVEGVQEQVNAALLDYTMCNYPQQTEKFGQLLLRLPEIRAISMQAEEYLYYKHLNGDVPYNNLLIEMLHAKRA

Assay [3] concerns the target Steroidogenic factor 1 (Homo sapiens) (UniProt Q13285). The assay is described as follows: inverse agonism at SF1 nuclear receptor – cell-based, luminescence, high throughput, counter-screen for LRH-1 inverse agonist project (AID 651614; in the data active = inhibition above about 44%;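 also: cells cotransfected with StAR promoter reporter and SF1 expression vector; 0% = vehicle on cells with receptor and 100% = vehicle on cells lacking receptor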). The note with it: cell-based SF1 luciferase reporter, at 3.6 µM, active compounds read high. Background: Counterscreens check selectivity or assay interference.

The nature of assay [4]: compounds suppressing VP16-driven luciferase signal – cell-based, luminescence, high throughput, counter-screen for LRH-1 inverse agonist project (AID 651615). Particulars: Gal4-VP16 luciferase reporter cells, at 3.6 µM, active compounds read high.

SMILES strings stand for the structures. Values without a mark were called inactive. Calls of active or inactive are those of the source. Rule as the data show it, unless noted: active = inhibition above about 33%; inactive = the rest.

Sequence of Steroidogenic factor 1 (Homo sapiens) (Q13285 whole entry, looked up): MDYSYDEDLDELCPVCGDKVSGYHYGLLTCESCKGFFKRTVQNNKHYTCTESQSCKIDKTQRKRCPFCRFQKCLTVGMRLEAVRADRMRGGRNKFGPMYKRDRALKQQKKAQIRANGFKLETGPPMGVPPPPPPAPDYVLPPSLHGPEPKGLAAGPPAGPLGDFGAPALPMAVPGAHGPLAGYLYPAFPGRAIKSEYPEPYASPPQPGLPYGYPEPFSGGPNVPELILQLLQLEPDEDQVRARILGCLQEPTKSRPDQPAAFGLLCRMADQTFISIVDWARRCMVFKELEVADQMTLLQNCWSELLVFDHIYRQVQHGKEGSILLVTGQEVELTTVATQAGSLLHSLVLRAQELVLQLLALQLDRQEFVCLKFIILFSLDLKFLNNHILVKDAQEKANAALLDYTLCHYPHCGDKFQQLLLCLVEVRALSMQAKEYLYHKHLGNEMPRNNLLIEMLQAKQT

As for `CCOc1ccc(CCNC(=O)COC(=O)Cc2c[nH]c3ccccc23)cc1OCC`, the inhibition in assay [1] was 9.43%; in assay [2] it was 56.5% (active); in assay [3], 56.3% (active); in assay [4], -0.69%.
Regarding `O=C(NNc1c(F)c(F)cc(F)c1F)C1CCN(S(=O)(=O)c2ccccc2F)CC1`, the inhibition in assay [1] is -3.09%; in assay [2] it was 8.61%; in assay [3] it was 22.4%; in assay [4], 4.32%.
On to `Cn1nnnc1Sc1ncnc2scc(-c3ccc(-c4ccccc4)cc3)c12`, for which the inhibition was 19.4% in assay [1], 33.6% in assay [2], 39.4% in assay [3] and -20.2% in assay [4].
`Oc1[nH]c2ccc(Br)cc2c1N=NC(=S)N1CCOCC1`: the inhibition in assay [1] is 83.2% (active); in assay [2] it was 93.8% (active); in assay [3], 87.7% (active); in assay [4] it was 55.5% (active).
Consider `COc1cc(N)c2ncccc2c1Br`, for which the inhibition was 16.6% in assay [1], 17.8% in assay [2], 26.6% in assay [3] and -4.59% in assay [4].
For the molecule `O=C(CCl)Nc1ccccc1C(=O)c1ccccc1`, the inhibition in assay [1] is 1.14%; in assay [2] it was 48.4% (active); in assay [3], 50% (active); in assay [4], -2.6%.
With `c1ccc(C2=Nn3c(nnc3-c3n[nH]c4c3CCC4)SC2)cc1`, the inhibition in assay [1] was 47.6% (active); in assay [2], 50.8% (active); in assay [3], 40.7%; in assay [4], -147%.
With `COc1ccc(OC)c(C2=NS(=O)(=O)N(C)C(C(=O)Nc3ccc(C(C)=O)cc3)=C2)c1`, the inhibition was 4.76% in assay [1], 44.8% (active) in assay [2], 45% (active) in assay [3] and -9.42% in assay [4].
The matching figures for `COc1ccc(CCNC(=O)COC(=O)Cc2ccccc2[N+](=O)[O-])cc1`: 8.86%, 65.5% (active), 61.4% (active) and -6.51%.
With `Cc1c(OCC(=O)NCCCN2CCOCC2)ccc2c(-c3ccccc3)cc(=O)oc12`, the inhibition in assay [1] was 2.78%; in assay [2] it was 37.8%; in assay [3] it was 36.5%; in assay [4], 5.76%.
Regarding `COc1ccc(C(=O)N/N=C(\c2ccccc2)c2ccccn2)cc1`, the inhibition in assay [1] is 76.4% (active); in assay [2], 80.3% (active); in assay [3], 84.9% (active); in assay [4], 60.4% (active).
For the molecule `CCC1CCCCN1C(=O)c1ccc([N+](=O)[O-])o1` (centres undefined), the inhibition in assay [1] was 0.98%; in assay [2], 47.5% (active); in assay [3], 46.7% (active); in assay [4] it was 3.65%.
For `Cc1ccc(-c2csc(NC(=O)C3CCN(S(=O)(=O)c4cccs4)CC3)n2)cc1`, the inhibition is 15.3% in assay [1], 58.5% (active) in assay [2], 55.4% (active) in assay [3] and 47.9% (active) in assay [4].
The matching figures for `CCCc1nnc(SCC(=O)Nc2ccc(C(=O)OCC)cc2)o1`: 5.44%, 56.6% (active), 60.7% (active) and -15.5%.
For `Cc1cc2oc(C(=O)NCc3ccncc3)c(C)c2cc1C`, the inhibition in assay [1] was -3.56%; in assay [2] it was 36.2%; in assay [3], 39.6%; in assay [4] it was 3.82%.
For the molecule `CCC(=O)Nc1ccc(NC(=O)CSc2nc3cc4c(cc3cc2C)CCC4)cc1`, the inhibition in assay [1] was 9.63%; in assay [2], 56.4% (active); in assay [3], 50.7% (active); in assay [4], 0.93%.
On to `Cc1ccc(NC(=O)CSc2nnc([C@@H]3CCCN3C(=O)OC(C)(C)C)o2)c(C)c1`, for which the inhibition in assay [1] is 13.8%; in assay [2], 58% (active); in assay [3], 54.5% (active); in assay [4], -1.31%.
On to `CCOc1ccc(CCNC(=O)COC(=O)CSc2ccccc2C)cc1OCC`, for which the inhibition in assay [1] was 2.02%; in assay [2], 49% (active); in assay [3], 41%; in assay [4], 8.24%.
As for `CCC(=O)Nc1nnc(SCC(=O)NCCc2ccc(OC)c(OC)c2)s1`, the inhibition in assay [1] was 12.9%; in assay [2] it was 55.6% (active); in assay [3], 57.3% (active); in assay [4], -15.4%.
Turning to `COc1ccc(/C=C2/C(=O)OCc3cc(OC)c(OC)cc32)cc1`, the inhibition in assay [1] is 36.9% (active); in assay [2] it was 56.4% (active); in assay [3], 57.9% (active); in assay [4], 23.4%.
Consider `COc1ccc(NC(=S)NCCc2ccc(F)cc2)c(OC)c1`, for which the inhibition in assay [1] was 7.84%; in assay [2], 10.5%; in assay [3], 18.5%; in assay [4] it was -8.33%.
The matching figures for `O=[N+]([O-])c1ccc(N2CCCCC2)cc1N1CCOCC1`: 18%, 54.3% (active), 54.9% (active) and -5.18%.
Take `COc1ccc(OCCNC(=O)C2(C)CCN2Cc2ccc(SC)cc2)cc1` (centres undefined): the inhibition in assay [1] was 1.32%; in assay [2], 46% (active); in assay [3], 45.9% (active); in assay [4], 2.76%.
Regarding `CCOC(=O)c1cc(C#N)c(N2CCCCC2)nc1-c1ccccc1`, the inhibition in assay [1] was 8.89%; in assay [2], 53.8% (active); in assay [3], 40.6%; in assay [4], -5.07%.
Consider `COc1cc(NC(=O)Cn2ccsc2=N)c(C)cc1[N+](=O)[O-]`, for which the inhibition in assay [1] is 11.8%; in assay [2], 49.5% (active); in assay [3], 58% (active); in assay [4], -0.82%.
`CCc1ccccc1NC(=O)CSc1nnc([C@@H](NC(=O)OC(C)(C)C)C(C)CC)o1` (some centres undefined): the inhibition in assay [1] was -3.97%; in assay [2] it was 39.5%; in assay [3], 30.1%; in assay [4] it was 4.95%.

As usually defined, the inhibition is the relative decrease from the control value, in per cent.

The values are drawn from PubChem BioAssay.
